The values that follow come from PubChem BioAssay (Tox21).

A number with no mark means an inactive call. Records with an inconclusive call do not appear. The source made the active and inactive calls. Unless noted, calls follow the shape of the dose curve; as a rule, active = well fitted curve in the direction sought with a large enough effect in the repeat runs; inconclusive = weak or mixed curves; inactive = no such curve, though single readings can be large; an effect the other way counts as inactive or inconclusive.

Test [1] can be described thus: qHTS assay to identify small molecule agonists of the estrogen receptor alpha (ER-alpha) signaling pathway in the presence of an antagonist - cell viability counter screen (AID 1259386).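 Also: cells exposed to compounds for 22 h at 37 °C before the viability read; nearly all actives have a fitted effect of over 30% in size.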 Also: potency is read from the fitted curve at half-maximal effect. The method, boiled down:
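Cytotoxicity was measured in parallel with the ERE-luciferase agonist screen, in the same wells. The cells were VM7Luc4E2, which endogenously express ER-alpha, and treatment was with compounds plus 10.0nM ICI-182,780 for 22hr.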
On the technique in general: qHTS replaces the single test concentration by a dilution series.

A short description of test [2]: qHTS assay to identify small molecule antagonists of the progesterone receptor (PR) signaling pathway - cell viability counter screen (AID 1346798). Also: nearly all actives have a fitted effect of over 50% in size. Also: potency is read from the fitted curve at half-maximal effect. The method, boiled down:
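CellTiter-Glo luminescence; PR-UAS-bla HEK293T, 3,000 cells/well; compound + R5020, 16 hr, 37C/5% CO2; 30 min RT before read.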

Test [3] in a line: qHTS assay to identify small molecule agonists of the progesterone receptor (PR) signaling pathway - cell viability counter screen (AID 1346799; calls by dose curve; also: nearly all actives have a fitted effect of over 45% in size; also: potency is read from the fitted curve at half-maximal effect). The gist of the method:
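In parallel with the beta-lactamase readout, cytotoxicity toward PR-UAS-bla HEK293T cells was measured by CellTiter-Glo luminescence following 16 hr compound incubation in 2% charcoal-stripped FBS medium.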

Test [4] in a line: qHTS assay to identify small molecule antagonists of the TGF-beta/Smad signaling pathway - cell viability counter screen (AID 1346824). Also: nearly all actives have a fitted effect of over 50% in size. The method, boiled down:
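SBE-bla HEK 293T cells, incubated overnight, then compound plus 0.25 ng/mL TGF-beta1 (stock added) for 5 hr at 37 C. Viability was read in the same wells by CellTiter-Glo luminescence after 30 min at room temperature.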

The nature of test [5]: qHTS assay to identify small molecule agonists of the TGF-beta/Smad signaling pathway - cell viability counter screen (AID 1346829). Also: top concentration of the series differs between compounds; nearly all actives have a fitted effect of over 45% in size. The gist of the method:
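Same-well cytotoxicity: CellTiter-Glo added after the 2 hr room-temperature beta-lactamase substrate step, luminescence measured 30 min later; cells had 5 hr of compound at 37 C.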

Test [6] can be described thus: qHTS assay to identify small molecule agonists of the TGF-beta/Smad signaling pathway (AID 1346859; active = well fitted activation curve with a large enough effect in the signal ratio in the repeat runs, not every such curve was filed as active; the % refers to the signal ratio; also: series mostly up to about 77 µM). The method, boiled down: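 After overnight seeding, SBE-bla HEK 293T cells are dosed with compounds in DMSO and kept 5 hr at 37 C, 5% CO2. LiveBLAzer-type FRET substrate is then applied for 2 hr at room temperature.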
The target of test [7] is Thyrotropin-releasing hormone receptor (Homo sapiens) (UniProt P34981). In words: qHTS assay to identify small molecule antagonists of the thyrotropin-releasing hormone receptor (TRHR) signaling pathway (AID 1346877; active = well fitted inhibition curve with a large enough effect in the repeat runs, not every such curve was filed as active; also: series mostly up to about 51 µM). The gist of the method: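 Antagonism is measured as suppression of the calcium response to 1 nM TRH in TRHR-HEK293 cells that have been dye-loaded for 2 h at 37 °C after overnight plating. Each compound is tested at 15 concentrations in triplicate.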

Test [8] has the same target. In words: qHTS assay to identify small molecule agonists of the thyrotropin-releasing hormone receptor (TRHR) signaling pathway (AID 1346891; calls by dose curve;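 also: HEK293 cells expressing TRHR with calcium dye readout; series mostly up to about 58 µM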). The method, boiled down:
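Compounds were tested as agonists at 15 concentrations, in triplicate, on TRHR-Hek293 cells; calcium-sensitive dye fluorescence was recorded for 3 min following addition.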

Test [9] can be described thus: Human pregnane X receptor (PXR) small molecule agonists, qHTS cell viability counter screen (AID 1346977). Also: nearly all actives have a fitted effect of over 50% in size. The gist of the method: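 Viability counter screen: CellTiter-Fluor signal in PXR-Luc HepG2 cells, 24hr compound exposure, 37C, 5% CO2.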
A short description of test [10]: Caspase-3/7 induction in HepG2 cells by small molecules, qHTS assay (AID 1346978). Also: nearly all actives have a fitted effect of over 15% in size. The gist of the method: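 Wild-type HepG2 cells, 2,000/well, settled 5 hr at 37 C and 5% CO2, then compound-treated for 17 hr; caspase-3/7 activity read by luminescent Caspase-Glo 3/7 after 30 min at room temperature.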
The nature of test [11]: Caspase-3/7 induction in CHO-K1 cells by small molecules, qHTS cell viability counter screen (AID 1346979). Also: nearly all actives have a fitted effect of over 35% in size. Also: potency is read from the fitted curve at half-maximal effect. The method, boiled down: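 Viability readout by fluorescence (CellTiter-Fluor) on wild-type CHO-K1 cells exposed for 16hr at 37C and 5% CO2 to compounds delivered in DMSO; reagent incubated 1hr before reading.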
Test [12] in a line: Caspase-3/7 induction in CHO-K1 cells by small molecules, qHTS assay (AID 1346980). Also: nearly all actives have a fitted effect of over 15% in size. The method, boiled down:
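Wild-type CHO-K1 cells exposed to compounds for 17hr at 37 C, 5% CO2. Caspase-3/7 activity then measured by Caspase-Glo 3/7 luminescence after 30min at room temperature.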

A short description of test [13]: Caspase-3/7 induction in HepG2 cells by small molecules, qHTS cell viability counter screen (AID 1346981). Also: series mostly up to about 92 µM; nearly all actives have a fitted effect of over 30% in size. The method, boiled down: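 Cell viability is measured as a cytotoxicity counter screen alongside the Caspase-Glo 3/7 readout in identical wells. Wild-type HepG2 cells are treated with test compounds for 16 hr at 37 C before CellTiter-Fluor addition and a 1-hr incubation.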

The target in test [14] is Nuclear receptor subfamily 1 group I member 2 (Rattus norvegicus) (UniProt Q9R1A7). In words: Rat pregnane X receptor (rPXR) activation by small molecules, qHTS assay (AID 1346983). Also: nearly all actives have a fitted effect of over 20% in size. To be noted: rPXR luciferase reporter cells, One-Glo luminescence, 24 h; max activation: stronger effect = higher value. The gist of the method: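 Cell-based rPXR activation assay: rPXR cells, 2,000 per well, rested 5hr at 37 C, then exposed to compounds in DMSO for 24 hr at 37 C. Luciferase activity read by One-Glo luminescence after 30 min at room temperature.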

Test [15] deals with Nuclear receptor subfamily 1 group I member 2 (Homo sapiens) (UniProt O75469). In words: CYP3A4 induction through human pregnane X receptor (PXR) by small molecules, qHTS assay (AID 1346984). Also: nearly all actives have a fitted effect of over 40% in size. The gist of the method: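 Quantitative HTS in DPX-2 cells, i.e. HepG2 transfected with PXR response element and CYP3A4-promoter luciferase. Compounds in DMSO incubated 24hr at 37C; then P450-Glo CYP3A4 substrate, 3uM final, 3hr; One-Glo luminescence.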

For test [16] the target is unchanged. In words: Human pregnane X receptor (PXR) activation by small molecules, qHTS assay (AID 1346985). Also: nearly all actives have a fitted effect of over 40% in size. The gist of the method: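 DPX-2 cells (HepG2 co-transfected with a PXR response element and a CYP3A4-promoter luciferase construct) were seeded at 2,000 per well, rested 5 hr at 37C, then exposed to DMSO-dissolved compounds for 24 hr. Activation was read as luciferase luminescence.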

Test [17] concerns the target Cytochrome P450 2D6 (Homo sapiens) (UniProt P10635). In words: Cytochrome P450 Family 2 Subfamily D Member 6 (CYP2D6) small molecule antagonists: luciferase reporter qHTS assay (AID 1671196). Also: nearly all actives have a fitted effect of over 50% in size. Also: potency is read from the fitted curve at half-maximal effect. The gist of the method:
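Enzyme and proluciferin substrate were first combined with test chemical for 10 min at room temperature. Adding NADPH regeneration solution started a 1 h reaction, stopped with luciferin detection reagent and read by luminescence 20 min later.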
(In general: In a reporter assay the amount or activity of a reporter protein is the signal.)

Test [18] concerns the target Nuclear receptor subfamily 1 group I member 2 (Homo sapiens) (UniProt O75469). Put plainly: Human pregnane X receptor (PXR) small molecule agonists, qHTS assay (AID 1346982). Also: nearly all actives have a fitted effect of over 35% in size. Also: potency is read from the fitted curve at half-maximal effect. The method, boiled down: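 Cells: HepG2 stably carrying PXR-Luc. Medium held 5% charcoal-stripped FBS. Compounds in DMSO added after 5 hr plating, incubated 24 hr, then luminescence quantified with ONE-Glo.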

Test [19] deals with Progesterone receptor (Homo sapiens) (UniProt P06401). Put plainly: qHTS assay to identify small molecule antagonists of the progesterone receptor (PR) signaling pathway (AID 1346795; active = well fitted inhibition curve with a large enough effect in the signal ratio in the repeat runs, not every such curve was filed as active; the % refers to the signal ratio; also: potency is read from the fitted curve at half-maximal effect). The gist of the method: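 Fluorescence intensity measured 2 hr after adding beta-lactamase FRET substrate to PR-UAS-bla HEK293T cells that had been co-treated 16 hr with compound and 1 nM R5020 (final concentration) in 2% charcoal-stripped FBS.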
% is scaled to controls: 0 for no effect and ±100 for the full control effect.

Cytochrome P450 2D6 (Homo sapiens), sequence (P10635 whole entry, looked up): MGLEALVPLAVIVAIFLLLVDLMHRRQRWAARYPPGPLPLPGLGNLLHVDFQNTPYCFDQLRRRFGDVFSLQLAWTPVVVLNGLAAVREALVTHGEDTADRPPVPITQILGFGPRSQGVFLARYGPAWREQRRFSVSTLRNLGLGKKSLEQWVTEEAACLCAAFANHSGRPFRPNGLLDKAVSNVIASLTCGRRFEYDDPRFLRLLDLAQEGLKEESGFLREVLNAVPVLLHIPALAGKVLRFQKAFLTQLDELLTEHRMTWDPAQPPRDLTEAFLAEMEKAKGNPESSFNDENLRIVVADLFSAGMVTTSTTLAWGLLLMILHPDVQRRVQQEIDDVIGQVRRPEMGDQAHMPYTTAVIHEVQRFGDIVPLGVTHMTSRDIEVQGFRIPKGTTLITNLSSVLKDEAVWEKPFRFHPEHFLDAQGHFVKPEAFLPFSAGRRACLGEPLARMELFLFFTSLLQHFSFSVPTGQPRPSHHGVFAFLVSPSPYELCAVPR
Progesterone receptor (Homo sapiens), sequence (P06401 whole entry, looked up): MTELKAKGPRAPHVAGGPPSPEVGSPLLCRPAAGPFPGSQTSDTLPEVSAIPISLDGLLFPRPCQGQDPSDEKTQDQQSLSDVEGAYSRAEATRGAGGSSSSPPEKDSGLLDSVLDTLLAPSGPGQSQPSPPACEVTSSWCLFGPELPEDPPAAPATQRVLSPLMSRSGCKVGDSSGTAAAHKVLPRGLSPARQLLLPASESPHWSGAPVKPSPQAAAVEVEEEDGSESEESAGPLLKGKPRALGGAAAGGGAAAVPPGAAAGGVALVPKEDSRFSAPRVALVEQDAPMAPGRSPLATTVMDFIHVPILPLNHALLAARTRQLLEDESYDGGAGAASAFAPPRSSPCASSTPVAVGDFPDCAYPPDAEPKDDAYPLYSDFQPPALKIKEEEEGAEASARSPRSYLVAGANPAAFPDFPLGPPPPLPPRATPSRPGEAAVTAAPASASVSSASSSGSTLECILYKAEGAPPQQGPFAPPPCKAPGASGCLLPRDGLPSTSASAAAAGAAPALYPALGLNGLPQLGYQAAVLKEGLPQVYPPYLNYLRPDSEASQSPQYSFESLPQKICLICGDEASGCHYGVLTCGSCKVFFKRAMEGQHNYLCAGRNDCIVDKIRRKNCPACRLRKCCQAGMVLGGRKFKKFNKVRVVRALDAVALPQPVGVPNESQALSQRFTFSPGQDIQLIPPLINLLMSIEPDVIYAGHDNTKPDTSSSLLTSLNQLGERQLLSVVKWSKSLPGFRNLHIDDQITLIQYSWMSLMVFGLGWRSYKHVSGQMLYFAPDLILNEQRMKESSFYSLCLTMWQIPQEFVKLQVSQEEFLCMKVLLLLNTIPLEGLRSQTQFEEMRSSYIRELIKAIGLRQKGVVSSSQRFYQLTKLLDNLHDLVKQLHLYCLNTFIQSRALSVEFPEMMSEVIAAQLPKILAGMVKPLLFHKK
Nuclear receptor subfamily 1 group I member 2 (Homo sapiens), sequence (O75469 whole entry, looked up): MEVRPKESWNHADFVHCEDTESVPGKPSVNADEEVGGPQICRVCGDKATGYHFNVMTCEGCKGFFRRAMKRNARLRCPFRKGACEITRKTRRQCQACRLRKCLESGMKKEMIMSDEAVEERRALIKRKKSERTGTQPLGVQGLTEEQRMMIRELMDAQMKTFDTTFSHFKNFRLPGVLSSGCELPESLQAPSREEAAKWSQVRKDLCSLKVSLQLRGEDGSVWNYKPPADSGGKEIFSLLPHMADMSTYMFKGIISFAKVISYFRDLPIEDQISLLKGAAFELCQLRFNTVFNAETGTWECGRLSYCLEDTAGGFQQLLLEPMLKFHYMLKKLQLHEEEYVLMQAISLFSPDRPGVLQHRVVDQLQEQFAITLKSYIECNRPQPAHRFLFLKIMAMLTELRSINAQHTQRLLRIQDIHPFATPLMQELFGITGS
Nuclear receptor subfamily 1 group I member 2 (Rattus norvegicus), sequence (Q9R1A7 whole entry, looked up): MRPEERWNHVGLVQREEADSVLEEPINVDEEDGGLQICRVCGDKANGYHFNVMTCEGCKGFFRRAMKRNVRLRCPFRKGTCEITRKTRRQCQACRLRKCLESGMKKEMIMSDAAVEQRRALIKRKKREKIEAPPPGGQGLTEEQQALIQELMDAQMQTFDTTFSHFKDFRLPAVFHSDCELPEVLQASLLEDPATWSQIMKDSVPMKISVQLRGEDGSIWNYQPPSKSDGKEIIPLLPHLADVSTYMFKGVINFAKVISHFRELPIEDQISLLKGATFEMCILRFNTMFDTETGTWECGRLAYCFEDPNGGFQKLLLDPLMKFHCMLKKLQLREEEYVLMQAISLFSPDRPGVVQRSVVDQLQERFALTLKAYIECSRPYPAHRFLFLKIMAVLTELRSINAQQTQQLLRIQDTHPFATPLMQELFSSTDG
Thyrotropin-releasing hormone receptor (Homo sapiens), sequence (P34981 whole entry, looked up): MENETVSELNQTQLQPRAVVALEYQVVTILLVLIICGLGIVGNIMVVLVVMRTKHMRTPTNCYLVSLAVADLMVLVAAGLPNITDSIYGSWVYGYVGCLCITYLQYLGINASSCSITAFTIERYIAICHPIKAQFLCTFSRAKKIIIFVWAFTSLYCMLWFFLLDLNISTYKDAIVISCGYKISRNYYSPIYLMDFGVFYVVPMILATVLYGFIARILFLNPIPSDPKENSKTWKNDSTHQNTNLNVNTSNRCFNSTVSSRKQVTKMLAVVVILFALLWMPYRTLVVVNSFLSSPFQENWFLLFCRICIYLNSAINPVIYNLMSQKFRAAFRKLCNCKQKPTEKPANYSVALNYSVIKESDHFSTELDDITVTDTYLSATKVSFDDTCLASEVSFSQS

Regarding `C=CCOc1ccccc1OCC(O)CNC(C)C` (configuration not stated), the Potency result in [1], in test [2], in test [3], in [4], in test [6] and in test [8] was “inactive” each time. Moreover, the Potency entry in test [9], in test [10], in test [11], in test [12], in test [13] and in test [15] was “inactive” throughout. Moreover, the Potency result in [16] was “inactive”. Further, the outcome in test [5] and in test [7] was inactive. Also, in test [14], the max activation was 5.72%. In addition, the Potency in test [17] is 9.77 µM (active).
Consider `CC(=O)NO`, for which the Potency result in test [1], in test [3], in test [4], in [6], in [8] and in [9] was “inactive” throughout. In addition, the Potency entry in [10], in [11], in test [13], in test [18], in test [15] and in [16] was “inactive” each time. In addition, the Potency entry in [17] is “inactive”. Besides, the result in [5] and in test [7] was inactive. In addition, the max activation in [14] was -0.0404%.
Take `COc1ccc(C)cc1[N+](=O)[O-]`: the Potency entry in test [1], in [19], in test [2], in test [3], in [4] and in test [6] was “inactive” throughout. In addition, the Potency result in test [8], in [11], in [13] and in test [17] was “inactive” each time. Also, the compound was classed as inactive in [5] and in test [7].
Consider `C=C(C)C(=O)OCC`, for which the Potency entry in test [1], in test [2], in test [3], in test [4], in test [6] and in [8] was “inactive” each time. Also, the Potency result in [9], in test [10], in test [11], in test [13], in [18] and in [17] was “inactive” throughout. Also, the compound was called inactive in test [7].
On to `CCCCCCOC(=O)NC(=N)c1ccc(NCc2nc3cc(C(=O)N(CCC(=O)OCC)c4ccccn4)ccc3n2C)cc1`, for which the Potency in test [1] is 26.6 µM (active); in test [2], 21.1 µM (active); in test [3] it was 18.8 µM (active); in test [11] it was 29.8 µM (active); in test [18], 11.9 µM (active). Further, the outcome in [7] was inactive. The Potency entry in test [8], in test [10] and in test [12] was “inactive” throughout.
Turning to `O=C1c2ccccc2S(=O)(=O)N1CCCCN1CCN(c2ncccn2)CC1`, the Potency result in [1], in test [2], in test [3], in test [4], in [6] and in test [8] was “inactive” each time. The Potency entry in test [9], in [11], in test [12] and in test [13] was “inactive” throughout. Besides, the result in [5] and in test [7] was inactive. Moreover, in test [14], the max activation was 0.873%. Besides, the Potency in [17] is 1.38 µM (active).
Take `CC1CCC(=O)C1=O` (configuration not stated): the Potency result in test [1], in test [19], in test [2], in test [3], in test [4] and in test [6] was “inactive” throughout. Also, the Potency result in test [9], in [10], in [11], in test [12], in test [13] and in test [18] was “inactive” each time. For the same compound, in [17], the Potency entry is “inactive”. Moreover, the outcome in [5] was inactive.
For the compound `Cc1oc2c(NC(=O)c3c(Cl)cccc3Cl)cccc2c1C(C)(C)O`, the Potency entry in [1], in [2], in test [4], in test [6], in [8] and in test [10] was “inactive” throughout. Also, the Potency entry in test [12] and in test [17] was “inactive” throughout. Besides, the Potency was 24.3 µM (active) in test [19] and 1.09 µM (active) in [18]. Besides, the compound was called inactive in test [5] and in test [7].
